# Test results: ChEMBL document CHEMBL2218924, “A broad activity screen in support of a chemogenomic map for kinase signalling research and drug discovery” (Biochem J, 2013); call rule not given here
# Experiments:
# [1] = molecular target: T1, Ephrin type-B receptor 1 (Homo sapiens) (UniProt P54762); conditions: at 10 µM
# T1 sequence (whole entry): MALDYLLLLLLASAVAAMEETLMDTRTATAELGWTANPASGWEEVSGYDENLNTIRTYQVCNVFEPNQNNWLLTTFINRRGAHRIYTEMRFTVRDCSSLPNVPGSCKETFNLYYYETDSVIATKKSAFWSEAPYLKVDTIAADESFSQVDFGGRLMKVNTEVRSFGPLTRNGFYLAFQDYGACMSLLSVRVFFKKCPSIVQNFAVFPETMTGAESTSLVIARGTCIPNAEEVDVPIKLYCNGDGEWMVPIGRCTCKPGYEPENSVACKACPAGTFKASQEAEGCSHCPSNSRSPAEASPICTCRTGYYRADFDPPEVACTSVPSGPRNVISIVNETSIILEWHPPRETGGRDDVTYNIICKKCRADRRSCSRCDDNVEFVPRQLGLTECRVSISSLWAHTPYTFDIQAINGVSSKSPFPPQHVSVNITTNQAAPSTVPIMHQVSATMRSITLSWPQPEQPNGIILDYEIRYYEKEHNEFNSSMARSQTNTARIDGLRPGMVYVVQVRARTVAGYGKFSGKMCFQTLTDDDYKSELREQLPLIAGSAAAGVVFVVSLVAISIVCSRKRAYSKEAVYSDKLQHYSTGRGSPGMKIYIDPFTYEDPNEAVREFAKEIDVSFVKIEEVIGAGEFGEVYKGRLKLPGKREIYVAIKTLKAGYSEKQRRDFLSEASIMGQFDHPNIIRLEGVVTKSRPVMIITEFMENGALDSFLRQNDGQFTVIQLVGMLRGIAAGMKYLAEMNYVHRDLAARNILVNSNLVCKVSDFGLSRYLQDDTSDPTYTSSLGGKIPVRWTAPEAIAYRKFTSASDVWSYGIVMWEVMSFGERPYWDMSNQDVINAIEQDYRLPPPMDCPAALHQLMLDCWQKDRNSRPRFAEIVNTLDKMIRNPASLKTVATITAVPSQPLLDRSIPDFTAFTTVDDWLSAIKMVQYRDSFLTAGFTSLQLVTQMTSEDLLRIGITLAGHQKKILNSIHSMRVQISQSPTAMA
# [2] = molecular target: T2, Ephrin type-B receptor 2 (Homo sapiens) (UniProt P29323); conditions: at 1 µM
# T2 sequence (whole entry): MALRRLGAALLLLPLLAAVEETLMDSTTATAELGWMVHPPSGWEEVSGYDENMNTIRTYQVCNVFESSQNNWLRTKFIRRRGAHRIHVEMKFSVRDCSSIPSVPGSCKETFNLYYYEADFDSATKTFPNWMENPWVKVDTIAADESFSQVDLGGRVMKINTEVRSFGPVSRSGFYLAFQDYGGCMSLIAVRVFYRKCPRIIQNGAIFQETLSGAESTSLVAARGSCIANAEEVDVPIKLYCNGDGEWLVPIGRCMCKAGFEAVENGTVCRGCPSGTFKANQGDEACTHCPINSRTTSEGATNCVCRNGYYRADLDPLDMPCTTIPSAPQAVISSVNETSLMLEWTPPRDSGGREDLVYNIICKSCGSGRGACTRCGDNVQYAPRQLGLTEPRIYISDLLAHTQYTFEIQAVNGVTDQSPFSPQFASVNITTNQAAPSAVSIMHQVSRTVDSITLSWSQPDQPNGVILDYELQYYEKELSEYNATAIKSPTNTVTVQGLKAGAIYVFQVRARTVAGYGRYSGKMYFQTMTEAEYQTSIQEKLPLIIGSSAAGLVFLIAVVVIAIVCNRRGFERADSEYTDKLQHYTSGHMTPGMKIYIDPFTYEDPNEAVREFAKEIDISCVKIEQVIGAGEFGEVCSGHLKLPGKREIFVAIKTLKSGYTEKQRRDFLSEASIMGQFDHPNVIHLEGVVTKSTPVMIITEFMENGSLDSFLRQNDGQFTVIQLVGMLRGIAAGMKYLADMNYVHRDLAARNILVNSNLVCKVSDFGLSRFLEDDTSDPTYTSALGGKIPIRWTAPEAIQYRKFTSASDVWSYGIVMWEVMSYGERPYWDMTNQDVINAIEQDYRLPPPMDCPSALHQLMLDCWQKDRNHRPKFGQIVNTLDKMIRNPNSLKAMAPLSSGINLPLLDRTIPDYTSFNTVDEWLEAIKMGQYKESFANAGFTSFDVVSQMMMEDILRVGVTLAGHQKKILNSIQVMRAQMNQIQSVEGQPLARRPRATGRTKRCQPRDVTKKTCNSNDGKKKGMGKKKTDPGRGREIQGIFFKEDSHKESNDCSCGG
# [3] = molecular target: T2, Ephrin type-B receptor 2 (Homo sapiens); conditions: at 10 µM
# [4] = molecular target: T3, Ephrin type-B receptor 3 (Homo sapiens) (UniProt P54753); conditions: at 1 µM
# T3 sequence (whole entry): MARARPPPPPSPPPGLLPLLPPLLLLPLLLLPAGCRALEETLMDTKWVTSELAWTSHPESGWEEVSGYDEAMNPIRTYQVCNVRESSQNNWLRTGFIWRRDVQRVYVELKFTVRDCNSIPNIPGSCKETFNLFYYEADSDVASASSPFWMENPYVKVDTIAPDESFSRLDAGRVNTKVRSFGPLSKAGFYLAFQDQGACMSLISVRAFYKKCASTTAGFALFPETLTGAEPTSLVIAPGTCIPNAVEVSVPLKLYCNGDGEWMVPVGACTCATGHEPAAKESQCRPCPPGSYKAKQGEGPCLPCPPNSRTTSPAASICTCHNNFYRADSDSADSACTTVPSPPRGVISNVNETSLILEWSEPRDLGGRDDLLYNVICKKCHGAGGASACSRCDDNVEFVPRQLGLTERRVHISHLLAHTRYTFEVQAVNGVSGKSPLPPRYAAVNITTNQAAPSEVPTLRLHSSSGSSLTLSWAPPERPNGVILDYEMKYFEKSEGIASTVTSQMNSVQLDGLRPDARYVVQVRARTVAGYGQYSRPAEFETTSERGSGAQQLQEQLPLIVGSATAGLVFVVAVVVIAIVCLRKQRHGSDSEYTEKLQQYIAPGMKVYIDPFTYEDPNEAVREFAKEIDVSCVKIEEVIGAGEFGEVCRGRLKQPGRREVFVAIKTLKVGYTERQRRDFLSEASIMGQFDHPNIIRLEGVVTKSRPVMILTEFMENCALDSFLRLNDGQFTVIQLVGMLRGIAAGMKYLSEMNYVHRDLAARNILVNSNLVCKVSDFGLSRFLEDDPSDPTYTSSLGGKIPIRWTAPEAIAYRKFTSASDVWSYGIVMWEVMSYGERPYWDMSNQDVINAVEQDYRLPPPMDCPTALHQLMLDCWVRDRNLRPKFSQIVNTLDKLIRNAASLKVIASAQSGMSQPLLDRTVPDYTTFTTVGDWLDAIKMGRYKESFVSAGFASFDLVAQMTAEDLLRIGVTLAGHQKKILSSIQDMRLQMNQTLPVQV
# [5] = molecular target: T3, Ephrin type-B receptor 3 (Homo sapiens); conditions: at 10 µM
# [6] = molecular target: T4, Ephrin type-B receptor 4 (Homo sapiens) (UniProt P54760); conditions: at 1 µM
# T4 sequence (whole entry): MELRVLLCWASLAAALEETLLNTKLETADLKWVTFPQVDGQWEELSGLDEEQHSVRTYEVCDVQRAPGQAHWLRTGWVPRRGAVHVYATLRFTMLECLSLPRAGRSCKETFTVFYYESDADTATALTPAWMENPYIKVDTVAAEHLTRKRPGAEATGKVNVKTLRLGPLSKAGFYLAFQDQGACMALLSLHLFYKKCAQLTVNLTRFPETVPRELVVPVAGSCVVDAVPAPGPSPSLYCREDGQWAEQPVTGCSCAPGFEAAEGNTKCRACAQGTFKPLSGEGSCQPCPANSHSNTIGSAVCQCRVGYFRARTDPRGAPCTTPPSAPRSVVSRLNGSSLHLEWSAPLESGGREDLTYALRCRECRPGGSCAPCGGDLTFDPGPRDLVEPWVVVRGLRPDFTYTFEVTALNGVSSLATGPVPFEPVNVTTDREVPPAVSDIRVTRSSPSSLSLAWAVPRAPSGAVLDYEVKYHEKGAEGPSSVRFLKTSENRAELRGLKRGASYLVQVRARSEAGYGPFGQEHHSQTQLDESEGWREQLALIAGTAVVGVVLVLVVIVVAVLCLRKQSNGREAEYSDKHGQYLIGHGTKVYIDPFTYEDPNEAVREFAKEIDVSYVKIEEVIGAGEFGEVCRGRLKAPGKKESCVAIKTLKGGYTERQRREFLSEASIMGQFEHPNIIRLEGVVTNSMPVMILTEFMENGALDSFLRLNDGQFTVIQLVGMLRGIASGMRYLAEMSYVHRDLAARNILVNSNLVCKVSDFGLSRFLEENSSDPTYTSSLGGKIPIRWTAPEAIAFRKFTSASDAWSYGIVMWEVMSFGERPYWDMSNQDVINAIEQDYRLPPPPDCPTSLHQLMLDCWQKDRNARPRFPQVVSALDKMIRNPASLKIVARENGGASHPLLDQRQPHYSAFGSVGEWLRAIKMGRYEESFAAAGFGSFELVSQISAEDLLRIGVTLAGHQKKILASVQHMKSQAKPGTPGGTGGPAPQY
# [7] = molecular target: T4, Ephrin type-B receptor 4 (Homo sapiens); conditions: at 10 µM
# [8] = molecular target: Receptor tyrosine-protein kinase erbB-4 (Homo sapiens) (UniProt Q15303); conditions: at 1 µM
# Receptor tyrosine-protein kinase erbB-4 (Homo sapiens), sequence (Q15303 whole entry): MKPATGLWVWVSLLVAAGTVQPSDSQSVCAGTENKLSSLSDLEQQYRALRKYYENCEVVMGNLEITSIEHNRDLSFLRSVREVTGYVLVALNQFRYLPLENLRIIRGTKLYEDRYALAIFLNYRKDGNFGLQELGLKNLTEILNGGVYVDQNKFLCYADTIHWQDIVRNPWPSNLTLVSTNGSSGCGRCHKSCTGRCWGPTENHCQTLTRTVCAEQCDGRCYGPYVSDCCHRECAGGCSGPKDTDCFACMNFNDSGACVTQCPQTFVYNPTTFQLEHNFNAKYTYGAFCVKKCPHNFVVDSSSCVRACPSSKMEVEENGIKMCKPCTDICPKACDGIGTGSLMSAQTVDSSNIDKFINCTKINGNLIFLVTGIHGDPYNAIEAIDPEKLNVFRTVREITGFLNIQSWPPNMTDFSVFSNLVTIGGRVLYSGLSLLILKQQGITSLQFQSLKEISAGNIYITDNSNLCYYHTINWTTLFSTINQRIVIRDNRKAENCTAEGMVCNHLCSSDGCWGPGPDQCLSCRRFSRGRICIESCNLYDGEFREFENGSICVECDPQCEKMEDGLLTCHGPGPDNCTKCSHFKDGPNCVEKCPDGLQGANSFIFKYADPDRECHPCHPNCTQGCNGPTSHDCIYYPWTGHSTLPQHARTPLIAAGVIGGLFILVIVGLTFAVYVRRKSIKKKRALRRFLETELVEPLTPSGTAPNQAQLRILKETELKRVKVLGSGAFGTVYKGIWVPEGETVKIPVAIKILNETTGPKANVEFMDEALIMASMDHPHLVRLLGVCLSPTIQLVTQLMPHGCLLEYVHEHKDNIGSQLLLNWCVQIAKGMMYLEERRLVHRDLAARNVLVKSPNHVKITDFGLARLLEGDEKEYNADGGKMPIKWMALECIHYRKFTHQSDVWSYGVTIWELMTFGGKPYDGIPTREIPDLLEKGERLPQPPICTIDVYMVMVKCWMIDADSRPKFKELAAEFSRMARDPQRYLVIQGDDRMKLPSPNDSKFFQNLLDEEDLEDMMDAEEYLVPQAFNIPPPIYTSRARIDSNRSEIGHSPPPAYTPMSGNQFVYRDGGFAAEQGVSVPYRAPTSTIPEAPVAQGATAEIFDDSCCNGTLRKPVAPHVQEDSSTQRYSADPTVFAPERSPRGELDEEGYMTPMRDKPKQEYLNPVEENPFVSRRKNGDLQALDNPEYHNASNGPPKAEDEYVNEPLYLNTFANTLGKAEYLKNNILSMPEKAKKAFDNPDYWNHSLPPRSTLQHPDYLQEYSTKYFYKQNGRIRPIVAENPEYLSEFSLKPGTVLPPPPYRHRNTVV
# [9] = molecular target: Receptor tyrosine-protein kinase erbB-4 (Homo sapiens) (UniProt Q15303); conditions: at 10 µM
# [10] = molecular target: Focal adhesion kinase 1 (Homo sapiens) (UniProt Q05397); conditions: at 1 µM
# Focal adhesion kinase 1 (Homo sapiens), sequence (Q05397 2-1052 limits assumed): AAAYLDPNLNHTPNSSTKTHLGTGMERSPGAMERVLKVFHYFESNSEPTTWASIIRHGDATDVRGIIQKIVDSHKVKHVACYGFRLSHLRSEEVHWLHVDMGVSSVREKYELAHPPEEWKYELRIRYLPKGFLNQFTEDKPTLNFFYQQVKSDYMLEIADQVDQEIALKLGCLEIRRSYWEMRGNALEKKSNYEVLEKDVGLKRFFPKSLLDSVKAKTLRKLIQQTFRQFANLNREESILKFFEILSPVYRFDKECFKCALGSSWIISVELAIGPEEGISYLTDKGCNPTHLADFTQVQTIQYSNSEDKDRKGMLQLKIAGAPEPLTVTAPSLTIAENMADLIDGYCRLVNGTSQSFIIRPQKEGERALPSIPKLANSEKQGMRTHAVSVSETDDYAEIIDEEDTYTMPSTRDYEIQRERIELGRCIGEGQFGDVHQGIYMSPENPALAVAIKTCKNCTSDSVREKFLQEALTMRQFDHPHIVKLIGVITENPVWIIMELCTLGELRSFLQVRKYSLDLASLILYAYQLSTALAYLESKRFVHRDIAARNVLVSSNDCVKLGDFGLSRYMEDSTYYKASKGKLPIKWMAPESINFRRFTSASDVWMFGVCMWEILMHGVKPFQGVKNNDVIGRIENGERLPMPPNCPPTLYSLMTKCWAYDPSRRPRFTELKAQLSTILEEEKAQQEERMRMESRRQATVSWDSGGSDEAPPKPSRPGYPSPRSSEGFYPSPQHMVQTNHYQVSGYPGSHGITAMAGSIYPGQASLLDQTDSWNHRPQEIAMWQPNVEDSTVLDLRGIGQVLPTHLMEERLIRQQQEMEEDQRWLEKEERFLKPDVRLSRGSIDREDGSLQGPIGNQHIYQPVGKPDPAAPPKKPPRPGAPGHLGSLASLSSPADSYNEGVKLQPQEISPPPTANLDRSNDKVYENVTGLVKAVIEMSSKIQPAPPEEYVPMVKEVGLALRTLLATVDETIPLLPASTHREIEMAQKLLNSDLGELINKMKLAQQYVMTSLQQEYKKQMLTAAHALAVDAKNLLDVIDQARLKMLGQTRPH
smiles,measurement,setting,value
CO[C@H]1[C@@H](OC)C[C@H](C)[C@@H](OC)C2=CC(=O)C=C(NC(=O)/C(C)=C/C=C/[C@H](OC)[C@@H](OC(N)=O)/C(C)=C/[C@@H]1C)C2=O,residual activity,[1],103%
same,residual activity,[2],115%
same,residual activity,[3],128%
same,residual activity,[4],111% (inactive)
same,residual activity,[5],102%
same,residual activity,[6],94%
same,residual activity,[7],113%
same,residual activity,[8],92%
same,residual activity,[9],67%
same,residual activity,[10],110%
